This passage reports inhibition results from PubChem BioAssay AID540299 (ICCB-Longwood Screening Facility, Harvard Medical School, 2011).

For orientation: inhibition means the drop in the measured response relative to a control, in per cent.

Where “and” joins values, the source holds several entries; their conditions need not be identical. Equal entries are not always repeated. The whole screen tested about 100,000 compounds, of which about 440 (0.44%) were called active. Rule as the data show it: active = inhibition above about 21% (passing the limit was not always enough); inactive = the rest. This excerpt belongs to a sample that is enriched for actives.

The target of the test is 1,4-dihydroxy-2-naphthoyl-CoA synthase (Mycobacterium tuberculosis (strain ATCC 25618 / H37Rv)) (UniProt P9WNP5). Briefly: M. tuberculosis MenB inhibitors, primary screen, biochemical, absorbance (AID 540299). The following applies: MenB enzyme assay, absorbance read-out; stronger effect = higher value; concentration not given here.
Chain of 1,4-dihydroxy-2-naphthoyl-CoA synthase (Mycobacterium tuberculosis (strain ATCC 25618 / H37Rv)) (P9WNP5 whole entry, looked up): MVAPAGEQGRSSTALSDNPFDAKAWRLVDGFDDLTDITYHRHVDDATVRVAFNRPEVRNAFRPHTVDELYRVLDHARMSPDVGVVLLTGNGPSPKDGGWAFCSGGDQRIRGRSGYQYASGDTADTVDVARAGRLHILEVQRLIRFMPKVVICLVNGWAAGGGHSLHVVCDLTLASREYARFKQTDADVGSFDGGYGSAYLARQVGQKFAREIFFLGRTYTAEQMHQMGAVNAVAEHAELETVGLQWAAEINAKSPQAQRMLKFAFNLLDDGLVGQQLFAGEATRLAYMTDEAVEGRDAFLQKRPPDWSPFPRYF
Consider `O=C(CN1CCCCC1)N1N=C(c2cccs2)CC1c1ccc(O)cc1` (stereo unspecified), for which the inhibition was -15.9% (inactive).
The value for `Cc1ccc(Cn2c(=O)c3ccccc3n3c(SCC(=O)N(C(C)C)C(C)C)nnc23)cc1` was -3.38% (inactive).
To `CCCC(CCC)C(=O)Nc1ccc(NC(=O)c2ccco2)cc1` belongs 34.4% (active); to `CCSc1nnc(C2CCN(CC(=O)Nc3ccc(N4CCCCCC4)cc3)CC2)n1C`, -53.3% (inactive).
To `N#CC(C#N)=Cc1ccc(OC(=O)c2cccs2)cc1` belongs 0.71% (inactive); to `O=C(COC(=O)Cn1[nH]c(=O)c2ccccc2c1=O)Nc1ncc(Cl)cc1Cl`, 1.74% (inactive); to `Cc1cc(C)nc(N2CCCC(C)C2)n1` (stereo unspecified), -26.5% (inactive).
For the molecule `COc1ccc(C2NNC(=S)S2)cc1` (stereo unspecified), the inhibition was 1.67% (inactive).
The value for `CCCc1ccc(OCCNC(C)=O)c(OC)c1` was 11.5% (inactive); that for `CC(=O)Oc1ccc(N(C(C)=O)S(=O)(=O)c2ccc(Cl)cc2)cc1` was -5.01% (inactive).
To `CC1CCCCN1CC(=O)Nc1cc(C(C)(C)C)nn1-c1ccccc1` (stereo unspecified) belongs 7.46% (inactive); to `COc1cc(CNC(=O)c2ccc(N(C)C)cc2)cc(OC)c1OC`, -9.81% (inactive).
The value for `O=CN/N=C/c1cn(-c2cccs2)nc1-c1ccccc1` was -3.73% (inactive); that for `O=C(O)c1ccc2[nH]c(=O)c(=O)[nH]c2c1` was 6.67% (inactive) and 1.98% (inactive); that for `N#Cc1nc(NC(=O)c2cc(-c3cccs3)nc3ccccc23)[nH]c1C#N` was -0.59% (inactive).
As to `CCN1C(=O)C2C(c3cccs3)NC(C)(C(=O)OC)C2C1=O` (stereo unspecified), the inhibition is 15.1% (inactive).
With `O=C(O)/C(=C/C(=O)c1ccccc1)Nc1ccc(OC(F)(F)F)cc1`, the inhibition is 32.1% (active).
To `O=C(COn1nnc2ccccc21)N1CCC(Cc2ccccc2)CC1` belongs -32.5% (inactive); to `O=C1C2N=NN(CC(=O)N(c3ccccc3)c3ccccc3)C2C(=O)N1c1ccc(Cl)cc1` (stereo unspecified), -6.55% (inactive); to `Clc1ncn(CCOc2ccccc2)c1Cl`, 3.99% (inactive).
To `CN1C(=O)C(C)(C)c2cc(S(=O)(=O)NCCc3ccco3)ccc21` belongs -23.9% (inactive).
